Hits are enriched below; roughly 4.7% of the tested compounds scored in any of these assays.
PLK1 kinase inh = blocks human PLK1 kinase activity; hit rate 0.53% among 97,000; P53350; inhibition, % at 10 µM; recombinant PLK1 kinase, TR-FRET peptide phosphorylation; AID 619;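 active means inhibition of 50% or more in the single-concentration screen; inactive means inhibition below 50%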
Plk1 PBD FP = blocks phosphopeptide binding to human Plk1 polo box domain | P53350 | Plk1 PBD phosphopeptide binding, fluorescence polarization | inhibition, %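 (tested at about 20 µM)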 | hit rate 0.13% among 97,000 | AID 693; in the data active means inhibition above about 34%, passing the limit was not always enough
hDAT+cocaine = changed human dopamine transporter uptake under cocaine IC80 | Q01959 | LLC-PK1 hDAT cells, [14C]-dopamine uptake with cocaine IC80; actives deviate in either direction | B-score at 10 µM | hit rate 1.3% among 110,000 | AID 449768;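 active means Z score or B-score, a plate-position-corrected score, falls beyond the plate's 99.7% confidence bounds, in either direction; inactive means both scores lie inside the 99.7% bounds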
sdo1 growth = restores growth of sdo1-depleted yeast; S. cerevisiae sdo1-depleted JHY4D growth rescue, OD600 30 h; hits give high values; pdr5 snq2 efflux-pump mutant strain; z-score at 10 µM; hit rate 0.21% among 140,000; AID 817;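 active means z-score above 3 at both the 24 hr and the 30 hr optical density reads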
Cav32 inh = human Cav3.2 channel inhibition, primary screen. O95180. hit rate 4% among 100,000. AID 449739. Cav3.2-expressing cells, Fluo-4 calcium fluorescence FDSS; hits give low values. B-score at 10 µM;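 active means single-dose well whose peak fluorescence ratio is a statistical outlier from its plate by either plate-standardised score or position-corrected B-score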
PTK2B oligo ant = blocks oligomerization of human Pyk2 in cells; Q293 cells, Pyk2 FERM NanoBiT luminescence; hits give low values; z-score (the deposit names both 25 µM and 10 µM); hit rate 0.83% among 99,000; AID 1347419;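 active means Z-score of -3 or lower, scaled per plate to the spread of control and sample wells; inactive means z-score above -3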;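 further: negative z-score means lost luminescence so less FERM oligomerization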
sdo1 rescue conf = confirmation of growth rescue in SDO1-depleted yeast, bone marrow failure | shares compounds with sdo1 growth | S. cerevisiae JHY4D (SDO1-depleted) growth rescue, OD600, 30 h; hits give high values; efflux-deficient strain, SNQ2 and PDR5 mutated | OD recovery (concentration not given with the values) | hit rate 44% among 440 | AID 949;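 active means yeast growth recovered at 30 hours, either rising with dose fitted slope above 0.001 or with average optical density gain above 0.07, some results past the limit were not filed as active; inactive means growth falling with dose or no effect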
Numbers stand for hits.

`O=C(CCCOc1ccccc1)N1CCN(c2ccccc2)CC1` gave PLK1 kinase inh inactive, Plk1 PBD FP inactive, hDAT+cocaine inactive, sdo1 growth 8.8, Cav32 inh -4.3, PTK2B oligo ant inactive and sdo1 rescue conf 0.099.
Screening C=CCc1cc(/C=N/NC(=O)CSc2nnc(CCCc3ccc(OC)cc3)o2)cc(OC)c1O returned PLK1 kinase inh inactive, Plk1 PBD FP inactive, hDAT+cocaine inactive, sdo1 growth inactive, Cav32 inh inactive, PTK2B oligo ant inactive and sdo1 rescue conf 0.087.
For O=C(CSc1ncn[nH]1)Nc1nc(-c2ccccc2)ns1 the results were PLK1 kinase inh inactive, Plk1 PBD FP inactive, hDAT+cocaine inactive, sdo1 growth inactive, Cav32 inh inactive, PTK2B oligo ant inactive and sdo1 rescue conf inactive.
`COC(=O)c1c(NC(=O)Cc2cccs2)sc2c1CCCC2` gave PLK1 kinase inh inactive, Plk1 PBD FP inactive, hDAT+cocaine inactive, sdo1 growth 7.54, Cav32 inh inactive, PTK2B oligo ant inactive and sdo1 rescue conf inactive.
`CCCc1nnc(NC(=O)C(CC)OC(=O)c2cc(C)nc3ccccc23)s1` (stereo not given) gave PLK1 kinase inh inactive, Plk1 PBD FP inactive, hDAT+cocaine inactive, sdo1 growth 12, Cav32 inh -4.3, PTK2B oligo ant inactive and sdo1 rescue conf inactive.
Cc1nc2ccccc2n1/N=C/c1cccnc1 was read as PLK1 kinase inh inactive, Plk1 PBD FP inactive, hDAT+cocaine inactive, sdo1 growth inactive and PTK2B oligo ant inactive.
`CC(C)C(c1nnnn1C1CCCCC1)N1CCCc2ccccc21` (stereo not given) gave PLK1 kinase inh inactive, Plk1 PBD FP inactive, hDAT+cocaine inactive, sdo1 growth inactive, Cav32 inh inactive and PTK2B oligo ant inactive.
`CCC1(C)Cc2ccccc2-c2nc(NCCCO)n(-c3ccccc3)c(=O)c21` (stereo not given) gave PLK1 kinase inh inactive, Plk1 PBD FP inactive, hDAT+cocaine inactive, sdo1 growth 5.8, Cav32 inh inactive, PTK2B oligo ant inactive and sdo1 rescue conf inactive.
O=S(=O)(c1ccc2ccccc2c1)N1CCN(C(=S)Nc2ccc(F)c(Cl)c2)CC1 was read as sdo1 growth inactive.
Cc1ccccc1Cn1ccc(=NCc2ccccc2)cc1 was read as sdo1 growth inactive.
`CCOc1ccc(NC(=O)CC2C(=O)N(c3ccccc3)C(=O)N2CCc2cccs2)cc1` (stereo not given) gave sdo1 growth inactive and PTK2B oligo ant inactive.
O=C(CCCOc1ccc(Cl)cc1Cl)N/N=C/c1cccc([N+](=O)[O-])c1 was read as sdo1 growth inactive and sdo1 rescue conf inactive.
Screening O=C(CSc1nnc(-c2ccco2)o1)c1ccccc1 returned PLK1 kinase inh inactive, Plk1 PBD FP inactive, hDAT+cocaine inactive, sdo1 growth inactive, Cav32 inh inactive, PTK2B oligo ant inactive and sdo1 rescue conf inactive.
Cc1ccc(S(=O)(=O)N2CCN(C(=O)CCC(=O)NCc3ccc(F)cc3)CC2)cc1 was read as sdo1 growth inactive.
`O=C(O)CCCn1nc(C(F)(F)F)c2c1CCCCC2` gave PLK1 kinase inh inactive, Plk1 PBD FP inactive, hDAT+cocaine inactive, sdo1 growth 3.4, Cav32 inh inactive, PTK2B oligo ant inactive and sdo1 rescue conf 0.061.
For Cc1ccc(-n2c(C)cc(C(=O)COc3c(CO)cc(F)cc3CO)c2C)cc1C the results were sdo1 growth inactive and PTK2B oligo ant inactive.
`CN(C)CCCNC(=S)N1CCn2c(nc3ccccc32)C1` gave sdo1 growth inactive.
Screening CC(C)CNC(=O)c1coc(=O)c(Br)c1 returned PLK1 kinase inh inactive, Plk1 PBD FP inactive, hDAT+cocaine inactive, sdo1 growth inactive, Cav32 inh inactive and PTK2B oligo ant inactive.
`COc1ccc2nc(SC(C(=O)c3ccccc3)c3ccccc3)nc(C)c2c1` (stereo not given) gave sdo1 growth inactive and sdo1 rescue conf inactive.
Cc1ccc(N(Cc2ccc(C(=O)NCCSc3ccccn3)cc2)S(C)(=O)=O)cc1C was read as sdo1 growth 7.2 and sdo1 rescue conf 0.1.
Screening COc1ccc(C(=O)NCCc2cn3ccc(C)cc3n2)cc1 returned PLK1 kinase inh inactive, Plk1 PBD FP inactive, hDAT+cocaine inactive, sdo1 growth inactive, Cav32 inh inactive and sdo1 rescue conf 0.081.

From PubChem
